# Results as given in PubChem BioAssay (NCATS).
# “And” between values parts separate entries of the source, which are not always exact repeats. Equal values may be shown once. Inconclusive results are not listed. Where a call stands in place of a potency, no number is given. The source made the active and inactive calls. Unless noted, the call rests on the fitted dose curve; in most records, active means well fitted curve in the direction sought with a large enough effect; inconclusive means small, poorly fitted or top-dose-only effect, or another doubt; inactive means no such curve, though single readings can be large; an effect the other way counts as inactive or inconclusive.
# Columns and labels:
# [1] = Validation of Assay for Modulators of Lamin A Splicing (AID 1459; active means well fitted curve in the direction sought with a large enough effect in the signal ratio; the % refers to the signal ratio;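 further: cells exposed to compound for two days before reading; ratio rise marks activators and ratio drop marks inhibitors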)
# Procedure, shortened: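 S3 HeLa stably expressing lamin A-EGFP splicing minigene and DsRed2, 600 cells/well in Opti-MEM with 2% FBS, treated 48 h at 37C; laser-scanning cytometry gives GFP/RFP total intensity ratio; ancitabine positive control, 0.5% DMSO vehicle.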
# [2] = qHTS Assay for Lipid Storage Modulators (AID 1519; calls by dose curve); details: Drosophila S3 cells, BODIPY lipid droplet/cell ratio, laser cytometry, cells loaded with oleic acid
# Procedure, shortened: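 Cells seeded at 5,000 per well were treated with compounds over a concentration series and loaded with oleic acid (400 uM, as added). Lipid droplet fluorescence (488 nm excitation, 500-530 nm channel) was read by laser-scanning cytometry and normalized to 20 uM Triacsin C.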
# [3] = molecular target: DNA repair nuclease/redox regulator APEX1 (Homo sapiens) (UniProt P27695); experiment: qHTS Validation Assay for Inhibitors of the Human Apurinic/apyrimidinic Endonuclease 1 (APE1) (AID 1705; further: potency means the concentration at half of the fitted maximal effect;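 on activity change, negative = inhibition: TAMRA fluorescence gain over two minutes as APE1 cuts a quenched THF abasic duplex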)
# Procedure, shortened: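 Fluorogenic double-stranded THF abasic-site substrate (5'-TAMRA/3'-BHQ-2), 50 nM final. Enzyme preincubated with compound 15 min at room temperature, then substrate added. Kinetic fluorescence (ex 525/em 598 nm) read three times at 60 s intervals; activity taken as third-minus-first read difference.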
# [4] = Counterscreen for APE1 Inhibitors: Fluorescent Dye Displacement Validation Assay (AID 1707); further: potency means the concentration at half of the fitted maximal effect
# Procedure, shortened: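 Thiazole Orange displacement from dsDNA: 250 nM ThO with 50 nM TAMRA-labelled abasic-site (tetrahydrofuran) duplex in 50 mM Tris-HCl pH7.5, 50mM NaCl, 2 mM MgCl2, 0.01% Tween-20. Loss of endpoint fluorescence (ex 480 nm, em 540 nm) flags DNA binders.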
# [5] = molecular target: Endonuclease 4 (Escherichia coli (strain K12)) (UniProt P0A6C1); experiment: Counterscreen for APE1 Inhibitors: qHTS Validation Assay for Inhibitors of Endonuclease IV (AID 1708)
# Procedure, shortened: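 Cleavage of a quenched abasic-site DNA duplex (50 nM, 5'-TAMRA, 3'-BHQ-2) by 2 nM enzyme is followed as fluorescence increase. Compounds are preincubated with enzyme 15 min at room temperature before substrate addition.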
# [6] = qHTS for differential inhibitors of proliferation of Plasmodium falciparum line 7G8 (AID 1815);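 further: parasite growth measured after three days of incubation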; further: potency means the concentration at half of the fitted maximal effect
# [7] = qHTS for differential inhibitors of proliferation of Plasmodium falciparum line GB4 (AID 1816); details: Potency: Plasmodium falciparum GB4 proliferation inhibition;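 further: parasite growth measured after 72 h incubation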; further: potency means the concentration at half of the fitted maximal effect
# [8] = molecular target: Alpha-galactosidase A (Homo sapiens) (UniProt P06280); experiment: Counterscreen for Glucocerebrosidase Inhibitors: qHTS Assay for Human alpha-Galactosidase at pH 4.5 (AID 992)
# Procedure, shortened: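 Enzyme at 2 nM final was combined with compound (0.7 nM to 77 uM) and 80 uM 4-methylumbelliferyl alpha-D-galactopyranoside in 50 mM citric acid, 0.005% Tween-20, pH 4.5. After 20 min at room temperature, fluorescence was read (Ex 365/Em 440 nm); AC50 came from Hill fits.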
# [9] = molecular target: alpha-glucosidase (Oryza sativa, rice) (UniProt Q653V4); experiment: Counterscreen for Glucocerebrosidase Inhibitors: qHTS Assay for Rice alpha-Glucosidase at pH 5.0 (AID 997)
# Procedure, shortened: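 Rice alpha-glucosidase (4 nM final) with 400 uM 4-methylumbelliferyl-alpha-D-glucopyranoside in citrate buffer pH 5.0, 20 min at room temperature, stopped at pH 10; fluorescence 365/440 nm, compounds 0.7 nM–77 uM, AC50 from Hill fits.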
# [10] = measured here: cell count channel max response
# [11] = measured here: lipid channel max response
# DNA repair nuclease/redox regulator APEX1 (Homo sapiens), sequence (P27695 whole entry, looked up): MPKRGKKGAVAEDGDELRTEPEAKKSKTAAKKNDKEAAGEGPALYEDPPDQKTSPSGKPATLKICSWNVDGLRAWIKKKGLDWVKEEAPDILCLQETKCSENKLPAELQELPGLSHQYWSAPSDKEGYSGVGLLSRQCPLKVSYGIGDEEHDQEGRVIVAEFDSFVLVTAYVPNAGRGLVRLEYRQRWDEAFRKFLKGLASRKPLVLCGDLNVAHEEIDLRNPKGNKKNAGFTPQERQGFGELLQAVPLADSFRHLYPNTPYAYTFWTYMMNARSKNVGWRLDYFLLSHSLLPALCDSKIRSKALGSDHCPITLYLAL
# Alpha-galactosidase A (Homo sapiens), sequence (P06280 whole entry, looked up): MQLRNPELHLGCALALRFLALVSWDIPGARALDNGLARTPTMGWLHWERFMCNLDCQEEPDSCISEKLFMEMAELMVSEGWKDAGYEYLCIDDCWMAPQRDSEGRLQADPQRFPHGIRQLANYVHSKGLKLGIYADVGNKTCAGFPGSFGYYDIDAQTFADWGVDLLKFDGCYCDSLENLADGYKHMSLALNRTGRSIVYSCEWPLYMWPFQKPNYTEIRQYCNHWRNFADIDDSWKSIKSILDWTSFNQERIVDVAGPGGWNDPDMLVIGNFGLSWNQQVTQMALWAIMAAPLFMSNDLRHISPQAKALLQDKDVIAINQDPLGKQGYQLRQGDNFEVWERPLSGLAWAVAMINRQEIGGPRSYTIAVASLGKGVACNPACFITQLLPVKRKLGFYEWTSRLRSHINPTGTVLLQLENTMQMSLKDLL
structure (smiles),measurement,setting,value
CC(C)(C)c1onc(OCP(=O)(O)O)c1CC(N)C(=O)O (centres undefined),outcome,[1],inactive
same,"activity change, negative = inhibition",[2]; at 57.5 µM (top of the series),-0.922% (inactive)
same,max response,[2]; [10],-37.6%
same,max response,[2]; [11],-40.1%
same,Potency,[3],inactive
same,Potency,[4],inactive
same,Potency,[5],inactive
same,Potency,[6],inactive
same,Potency,[7],inactive
CCN(CC)CCOC(=O)C1(C2CCCCC2)CCCCC1,outcome,[8],inactive
same,outcome,[9],inactive
same,outcome,[1],inactive
same,Potency,[3],inactive
same,Potency,[4],inactive
same,Potency,[5],inactive
same,Potency,[6],8.91 µM (active)
same,Potency,[7],14.1 µM (active)
OCC(O)CN1CCN(c2ccccc2)CC1 (centres undefined),"activity change, negative = inhibition",[2]; at 57.5 µM (top of the series),11.8% (inactive)
same,max response,[2]; [10],18.2%
same,max response,[2]; [11],35.4%
CN(C)CCN(Cc1ccccc1)c1ccccn1,"activity change, negative = inhibition",[2]; at 57.5 µM (top of the series),1.48% (inactive)
same,max response,[2]; [10],12.3%
same,max response,[2]; [11],16.2%
CC(COc1ccccc1)NC(C)C(O)c1ccc(O)cc1 (centres undefined),"activity change, negative = inhibition",[2]; at 57.5 µM (top of the series),4.19% (inactive)
same,max response,[2]; [10],1.34%
same,max response,[2]; [11],8.74%
O=C(Oc1ccccc1C(=O)O)c1ccccc1O,"activity change, negative = inhibition",[2]; at 57.5 µM (top of the series),4.87% (inactive)
same,max response,[2]; [10],-1.82%
same,max response,[2]; [11],6.63%
CC(CN1c2ccccc2Sc2ccccc21)N(C)C (centres undefined),outcome,[1],inactive
same,"activity change, negative = inhibition",[2]; at 57.5 µM (top of the series),7.97% (inactive) and 1.76% (inactive)
same,max response,[2]; [10],24.2% and 6.53%
same,max response,[2]; [11],44.6% and 8.19%
same,Potency,[3],inactive
same,Potency,[4],inactive
same,Potency,[5],inactive
same,Potency,[6],7.08 µM (active)
same,Potency,[7],6.31 µM (active)
CC(=O)c1ccc2c(c1)N(CCCN(C)C)c1ccccc1S2,"activity change, negative = inhibition",[2]; at 25.7 µM (top of the series),-1.98% (inactive)
same,max response,[2]; [10],0.996%
same,max response,[2]; [11],-1.83%
CNCCC(Oc1ccc(C(F)(F)F)cc1)c1ccccc1 (centres undefined),outcome,[1],inactive
same,Potency,[4],inactive
same,Potency,[5],inactive
COc1ccc(Cl)cc1C(=O)NCCc1ccc(S(=O)(=O)NC(=O)NC2CCCCC2)cc1,outcome,[8],inactive
same,outcome,[9],inactive
same,outcome,[1],inactive
same,"activity change, negative = inhibition",[2]; at 25.7 µM (top of the series),1.56% (inactive)
same,"activity change, negative = inhibition",[2]; at 57.5 µM (top of the series),12.5% (inactive) and -0.0195% (inactive)
same,max response,[2]; [10],8.8% and 2.97% and -31.1%
same,max response,[2]; [11],12.4% and 18.9% and -32.5%
same,Potency,[3],inactive
same,Potency,[4],inactive
same,Potency,[5],inactive
same,Potency,[7],inactive
O=C1N=C(O)CN1/N=C/c1ccc(-c2ccc([N+](=O)[O-])cc2)o1,outcome,[1],inactive
same,Potency,[3],inactive
same,Potency,[5],inactive
NCC(=O)CCC(=O)O,"activity change, negative = inhibition",[2]; at 57.5 µM (top of the series),1.06% (inactive)
same,max response,[2]; [10],6.63%
same,max response,[2]; [11],10.2%
CNCC(O)c1ccc(O)c(O)c1 (centres undefined),outcome,[1],inactive
same,Potency,[3],inactive
same,Potency,[4],inactive
same,Potency,[5],inactive
C=Cc1c(C)c2cc3[nH]c(cc4nc(cc5nc(cc1[nH]2)C(C)=C5CCC(=O)O)C(CCC(=O)O)=C4C)c(C)c3C=C,outcome,[8],inactive
same,outcome,[9],inactive
same,outcome,[1],inactive
same,"activity change, negative = inhibition",[2]; at 57.5 µM (top of the series),12.2% (inactive)
same,max response,[2]; [10],1.69%
same,max response,[2]; [11],21.3%
same,Potency,[3],5.01 µM (active)
same,Potency,[4],7.94 µM (active)
same,Potency,[5],inactive
same,Potency,[6],inactive
same,Potency,[7],inactive
N=c1c[n+](N2CCOCC2)[n-]o1,outcome,[8],inactive
same,outcome,[9],inactive
same,outcome,[1],inactive
same,"activity change, negative = inhibition",[2]; at 57.5 µM (top of the series),-0.431% (inactive)
same,max response,[2]; [10],25.9%
same,max response,[2]; [11],27.5%
same,Potency,[4],inactive
same,Potency,[5],inactive
same,Potency,[6],inactive
same,Potency,[7],inactive
CCCCCCCCCCCCCCCC(=O)NCCO,outcome,[8],inactive
same,outcome,[9],inactive
same,outcome,[1],inactive
same,Potency,[3],inactive
same,Potency,[4],inactive
same,Potency,[5],inactive
CC1(C)OC(=O)NC1=O,"activity change, negative = inhibition",[2]; at 25.7 µM (top of the series),-0.879% (inactive)
same,max response,[2]; [10],-12%
same,max response,[2]; [11],-11.9%
CC(C)(C(=O)O)c1ccc(C(O)CCCN2CCC(C(O)(c3ccccc3)c3ccccc3)CC2)cc1 (centres undefined),outcome,[1],inactive
same,"activity change, negative = inhibition",[2]; at 57.5 µM (top of the series),2.57% (inactive) and -0.0758% (inactive)
same,max response,[2]; [10],23% and -17.7%
same,max response,[2]; [11],28% and -18.6%
same,Potency,[4],inactive
same,Potency,[5],inactive
same,Potency,[6],inactive
same,Potency,[7],inactive
CCN(CC)C(C)CN1c2ccccc2Sc2ccccc21 (centres undefined),"activity change, negative = inhibition",[2]; at 57.5 µM (top of the series),2.47% (inactive)
same,max response,[2]; [10],-20.9%
same,max response,[2]; [11],-15.4%
COc1ccc2c(c1)C(=O)N(CCc1ccc(S(=O)(=O)NC(=O)NC3CCCCC3)cc1)C(=O)C2(C)C,"activity change, negative = inhibition",[2]; at 25.7 µM (top of the series),-1.13% (inactive)
same,max response,[2]; [10],-22.2%
same,max response,[2]; [11],-23.3%
OCc1cc(C(O)CNCCCCCCOCCCCc2ccccc2)ccc1O (centres undefined),outcome,[8],inactive
same,outcome,[9],inactive
same,outcome,[1],inactive
same,"activity change, negative = inhibition",[2]; at 57.5 µM (top of the series),-1.85% (inactive)
same,max response,[2]; [10],12.8%
same,max response,[2]; [11],10.1%
same,Potency,[3],inactive
same,Potency,[4],inactive
same,Potency,[5],inactive
same,Potency,[6],8.91 µM (active)
same,Potency,[7],8.91 µM (active)
Cc1ccc(C(C)C)cc2c(C)ccc1-2,"activity change, negative = inhibition",[2]; at 57.5 µM (top of the series),7.53% (inactive)
same,max response,[2]; [10],18.3%
same,max response,[2]; [11],26.1%
CC(CN(C)C)CN1c2ccccc2CCc2ccccc21 (centres undefined),outcome,[1],inactive
same,"activity change, negative = inhibition",[2]; at 57.5 µM (top of the series),8.3% (inactive) and -0.445% (inactive)
same,max response,[2]; [10],-4.41% and -13%
same,max response,[2]; [11],4.99% and -13.2%
same,Potency,[3],inactive
same,Potency,[4],inactive
same,Potency,[6],8.91 µM (active)
same,Potency,[7],5.62 µM (active)
CN1CCN(C2Cc3ccccc3Sc3ccc(Cl)cc32)CC1 (centres undefined),outcome,[1],inactive
same,"activity change, negative = inhibition",[2]; at 57.5 µM (top of the series),1.27% (inactive)
same,max response,[2]; [10],-11.4%
same,max response,[2]; [11],-9.31%
same,Potency,[3],inactive
same,Potency,[4],inactive
same,Potency,[6],6.31 µM (active)
same,Potency,[7],11.2 µM (active)
CCCCN1CCCC[C@H]1C(=O)Nc1c(C)cccc1C,"activity change, negative = inhibition",[2]; at 25.7 µM (top of the series),-1.47% (inactive)
same,max response,[2]; [10],8.59%
same,max response,[2]; [11],9.64%
CCN(CC)CCNC(=O)c1cc(Cl)c(N)cc1OC,outcome,[8],inactive
same,outcome,[9],inactive
same,outcome,[1],inactive
same,"activity change, negative = inhibition",[2]; at 25.7 µM (top of the series),-0.223% (inactive)
same,"activity change, negative = inhibition",[2]; at 57.5 µM (top of the series),6.86% (inactive)
same,max response,[2]; [10],-7.61% and 4.16%
same,max response,[2]; [11],-6.48% and 12.9%
same,Potency,[3],inactive
same,Potency,[4],inactive
same,Potency,[5],inactive
same,Potency,[6],inactive
same,Potency,[7],inactive
